Data: paper PMC4336329 (PLoS ONE, 2015)
In all, about 310,000 compounds went through this assay and about 14,000 (4.5%) showed an effect of 50% or more. The effect is printed as a negative number. The sample as a whole holds a higher share of strong results than the screen did.

These compounds were tested against human ether-à-go-go-related gene (hERG) potassium channel (human, UniProt Q12809) (assay: primary screen, population patch clamp on CHO cells stably expressing hERG; higher = less effect of the substance).
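Note: peak tail current of the secondary pulse compared with the same well before compound.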

human ether-à-go-go-related gene (hERG) potassium channel, sequence (Q12809 whole entry, looked up): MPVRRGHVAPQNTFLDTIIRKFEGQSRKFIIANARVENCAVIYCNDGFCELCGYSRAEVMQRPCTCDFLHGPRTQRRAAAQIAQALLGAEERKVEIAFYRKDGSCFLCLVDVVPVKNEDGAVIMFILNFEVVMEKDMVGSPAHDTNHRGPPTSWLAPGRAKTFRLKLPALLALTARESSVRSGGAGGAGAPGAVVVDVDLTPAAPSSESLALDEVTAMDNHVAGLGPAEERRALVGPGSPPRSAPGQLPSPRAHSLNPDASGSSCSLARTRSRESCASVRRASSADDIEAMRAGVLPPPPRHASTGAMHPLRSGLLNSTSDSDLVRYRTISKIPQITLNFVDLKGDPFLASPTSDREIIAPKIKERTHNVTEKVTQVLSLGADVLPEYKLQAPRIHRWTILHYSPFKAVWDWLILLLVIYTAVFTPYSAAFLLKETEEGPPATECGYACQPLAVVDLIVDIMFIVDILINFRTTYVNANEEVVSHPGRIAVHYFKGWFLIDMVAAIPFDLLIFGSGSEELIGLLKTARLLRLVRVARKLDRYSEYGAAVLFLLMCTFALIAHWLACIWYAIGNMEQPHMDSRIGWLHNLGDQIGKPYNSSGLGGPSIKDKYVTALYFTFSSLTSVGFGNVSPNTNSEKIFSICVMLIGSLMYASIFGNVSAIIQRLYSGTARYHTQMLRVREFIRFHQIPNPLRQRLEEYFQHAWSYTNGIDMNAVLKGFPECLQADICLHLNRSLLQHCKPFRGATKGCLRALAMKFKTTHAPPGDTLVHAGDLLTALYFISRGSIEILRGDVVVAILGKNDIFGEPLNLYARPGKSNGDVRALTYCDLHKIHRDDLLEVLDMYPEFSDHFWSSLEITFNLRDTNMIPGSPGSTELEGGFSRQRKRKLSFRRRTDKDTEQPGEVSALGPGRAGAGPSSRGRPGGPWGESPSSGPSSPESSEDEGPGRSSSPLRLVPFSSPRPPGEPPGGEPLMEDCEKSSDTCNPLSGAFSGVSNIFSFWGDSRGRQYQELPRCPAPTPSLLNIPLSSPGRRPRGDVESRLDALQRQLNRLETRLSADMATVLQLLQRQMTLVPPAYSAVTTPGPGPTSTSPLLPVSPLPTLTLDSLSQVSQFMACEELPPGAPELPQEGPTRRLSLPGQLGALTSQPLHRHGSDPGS

First: O=C(NCCc1ccccc1F)C1CCC(=O)N(Cc2ccc(Cl)cc2)C1 (centres unmarked)
Second: O=C(NCc1ccccc1F)C1CCC(=O)N(Cc2ccc(Cl)cc2)C1 (centres unmarked)
The “hERG current change (%, negative = inhibition) at 10uM” value of the first is higher: -32.5% for the first, -42.1% for the second.

Going from `Cc1ccccc1CCNC(=O)C1CCC(=O)N(Cc2ccc(Cl)cc2)C1` (centres unmarked) to `O=C(NCCc1ccccc1)C1CCC(=O)N(Cc2ccc(Cl)cc2)C1` (centres unmarked), the “hERG current change (%, negative = inhibition) at 10uM” value rises from -33.4% to -20.5%.

Compared with `O=S(=O)(NC1CCCCC1)c1ccc(N2CCOCC2)nc1`, `O=C(NCCCC1CCCC1)C1CCC(=O)N(Cc2ccccc2F)C1` (centres unmarked) is lower in “hERG current change (%, negative = inhibition) at 10uM” value: -2.81% for the first, -9.03% for the second.

Compared with `COc1ccc(C(C(=O)NC2CCCC2)N(C(=O)c2snc(-c3ccc(F)cc3)c2N)c2ccc(F)cc2)cc1` (centres unmarked), `Cc1nn(-c2ccc(F)cc2)c(Cl)c1/C=C/C(=O)OCC(=O)Nc1ccc(F)cc1F` is higher in “hERG current change (%, negative = inhibition) at 10uM” value: 1.29% for the first, 15.5% for the second.

Going from `N#Cc1ccccc1NC(=O)c1ccccc1OCC(=O)Nc1ccc2c(c1)oc1ccccc12` to `Cc1c(C(=O)Nc2ccccc2)c2cc(O)ccc2n1Cc1ccccc1`, the “hERG current change (%, negative = inhibition) at 10uM” value falls from 16.2% to 4.2%.

Compared with `CSc1ccc(NC(=O)CC(C)=O)cc1`, `COC(=O)c1ccncc1C(=O)Nc1ccc(Oc2ncc(C(F)(F)F)cc2Cl)cc1` is higher in “hERG current change (%, negative = inhibition) at 10uM” value: -21.3% for the first, -5.09% for the second.

First: Cc1c(NC(=O)c2cc3c(=O)n4ccccc4nc3s2)c(=O)n(-c2ccccc2)n1C
Second: Cc1cc(C)c(OC2(c3ccccc3)OC(=O)c3ccccc32)c(C)c1 (centres unmarked)
The “hERG current change (%, negative = inhibition) at 10uM” value of the first is higher: 8.11% for the first, -5.57% for the second.

Compared with `CN(Cc1nc2ccccc2n1C)S(=O)(=O)c1ccc(Cl)cc1`, `O=C(NCCc1ccc(Cl)cc1)C1CC(=O)N(CCc2ccccc2)C1` (centres unmarked) is lower in “hERG current change (%, negative = inhibition) at 10uM” value: 3.21% for the first, -62% for the second.

Going from `CCC(=O)c1c[nH]c(C(=O)NCCc2ccccn2)c1` to `Cc1ccc(CNC(=O)C2CCC(=O)N(CCc3ccccn3)C2)s1` (centres unmarked), the “hERG current change (%, negative = inhibition) at 10uM” value falls from 3.31% to 2.53%.

Compared with `O=C(CCNC(=O)N1CCn2c1nc1ccccc12)NCc1ccc(F)cc1`, `Cn1nc(C(=O)OCc2ccc(F)cc2)c2ccccc2c1=O` is higher in “hERG current change (%, negative = inhibition) at 10uM” value: -6.29% for the first, 3.57% for the second.

Going from `COc1ccc(Br)cc1/C=C(\C(=O)O)c1ccc(S(=O)(=O)N2CCCCC2)s1` to `Cc1cc(CNC(=O)C2CCC(=O)N(CCc3ccc(Cl)cc3)C2)no1` (centres unmarked), the “hERG current change (%, negative = inhibition) at 10uM” value falls from 0.483% to -39.7%.

Going from `Cc1ccc(CCN2CC(C(=O)NCCc3ccccc3)CC2=O)cc1` (centres unmarked) to `O=C(NCCc1ccccc1)C1CC(=O)N(CCc2ccccc2)C1` (centres unmarked), the “hERG current change (%, negative = inhibition) at 10uM” value rises from -3.16% to 6.57%.

Going from `Cc1ccc(CNC(=O)C2CCC(=O)N(CCc3ccccc3)C2)s1` (centres unmarked) to `Cc1ccc(CNC(=O)C2CCC(=O)N(CCc3ccc(Cl)cc3)C2)s1` (centres unmarked), the “hERG current change (%, negative = inhibition) at 10uM” value falls from -25.7% to -69.4%.

First: O=C(NCCOc1ccccc1)C1CCC(=O)N(CCc2ccc(Cl)cc2)C1 (centres unmarked)
Second: O=C(NCCOc1ccccc1)C1CCC(=O)N(Cc2ccc(Cl)cc2)C1 (centres unmarked)
The “hERG current change (%, negative = inhibition) at 10uM” value of the first is lower: -88.2% for the first, -31.2% for the second.

First: O=C(NCCCc1ccccc1)C1CCC(=O)N(Cc2ccc(Cl)cc2)C1 (centres unmarked)
Second: O=C(NCCCc1ccccc1)C1CCC(=O)N(CCc2ccc(Cl)cc2)C1 (centres unmarked)
The “hERG current change (%, negative = inhibition) at 10uM” value of the first is higher: -61.3% for the first, -79.8% for the second.

Going from `O=C(NCCOc1ccccc1)C1CCC(=O)N(CCc2ccccn2)C1` (centres unmarked) to `O=C(NCCc1ccccc1Cl)C1CCC(=O)N(CCCc2ccccc2)C1` (centres unmarked), the “hERG current change (%, negative = inhibition) at 10uM” value falls from -11.9% to -34.1%.

Going from `Cc1ccc(S(=O)(=O)N(CCCO)CC(O)CON=C2c3ccccc3-c3ccccc32)cc1` (centres unmarked) to `Cc1ccc(CSCc2ccc(C(=O)O)o2)cc1`, the “hERG current change (%, negative = inhibition) at 10uM” value rises from 14.4% to 21.8%.

Going from `NC(=O)c1ccc(-c2noc(-c3cccc(Cl)c3)n2)cc1` to `O=C(NCCCc1ccncc1)C1CCC(=O)N(Cc2ccc(Cl)cc2)C1` (centres unmarked), the “hERG current change (%, negative = inhibition) at 10uM” value falls from 19.4% to -61.1%.

Compared with `O=C(CCCCn1c(=O)[nH]c2ccsc2c1=O)NCC1CCCO1` (centres unmarked), `O=C(NCc1cccs1)c1noc2c1CCCC2` is lower in “hERG current change (%, negative = inhibition) at 10uM” value: 4.17% for the first, -2.52% for the second.

Going from `COC(=O)[C@]1(C)CCC[C@@]2(C)C3CC[C@@]4(C)C[C@]3(CCC21)CC(=O)N4Cc1ccc(OC)cc1` (some centres unmarked) to `O=C(NCCCC1CCCC1)C1CCC(=O)N(Cc2ccc(Cl)cc2)C1` (centres unmarked), the “hERG current change (%, negative = inhibition) at 10uM” value falls from 7.82% to -61.4%.

Compared with `C#CCOCCOCCOCCNc1nc(N2CCN(C(=O)[C@H](CCCC[NH3+])n3cc(CCCC)nn3)CC2)nc(N2CCN(C(=O)[C@H](CCCC[NH3+])n3cc(CCC(=O)O)nn3)CC2)n1.[Cl-]`, `O=C(NCCN1CCCC1=O)C1CCC(=O)N(CCc2ccc(Cl)cc2)C1` (centres unmarked) is lower in “hERG current change (%, negative = inhibition) at 10uM” value: 17.4% for the first, -4.65% for the second.

Going from `CC(C)c1cc(CNC(=O)C2CCC(=O)N(CCc3ccc(Cl)cc3)C2)on1` (centres unmarked) to `CC(C)c1nc(CNC(=O)C2CCC(=O)N(CCc3ccc(Cl)cc3)C2)no1` (centres unmarked), the “hERG current change (%, negative = inhibition) at 10uM” value rises from -68.1% to -27.6%.

Compared with `O=C(NCCCc1ccncc1)C1CCC(=O)N(Cc2cccc(C(F)(F)F)c2)C1` (centres unmarked), `O=C(NCCc1cnccn1)C1CCC(=O)N(Cc2ccc(Cl)cc2)C1` (centres unmarked) is higher in “hERG current change (%, negative = inhibition) at 10uM” value: -18.7% for the first, 2.46% for the second.

`O=C(NCCCC1CCCC1)C1CCC(=O)N(Cc2cccc(F)c2)C1` (centres unmarked) was tested, and the “hERG current change (%, negative = inhibition) at 10uM” value was -15.2%.
